Source: PubChem
The list is not random: actives were taken first. Their share in the collection is about 3.5%.
Pf apPOL block – Pf-apPOL DNA polymerase inhibition. Recombinant Pf-apPOL, molecular beacon fluorescence, 1.5 h. 0.25% of 210,000 active. inhibition, % at 10 µM
mHTT CaM bind – disrupts binding of mutant huntingtin to calmodulin. P42858. AlphaScreen His-mHTT/GST-CaM binding, luminescence. inhibition, % at 15 µM. 3.6% of 190,000 active. AID 1671202;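 also: 0% = both proteins with DMSO and 100% = one protein alone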
Starred values were filed as active, the others as inactive; i = inactive; nt = no result shown; ! = not confirmed by another sample. Rule as the data show it: active = inhibition above about 50%; inactive = the rest.

SMILES	Pf apPOL block	mHTT CaM bind
Nc1ncnc(N)n1	nt	1
O=C(c1nn(CCN2CCCCC2)c2ccccc12)N1CCSCC1	-5	6
O=C1C(=Cc2cccnc2)N2CCC1CC2	-5	nt
CN1C(=O)C(=Cc2cccn2-c2ccc([N+](=O)[O-])cc2)C(=O)N(C)C1=O	-43	0
CC(C)CNC(=O)c1ccc(N2CC3CC(C2)c2cccc(=O)n2C3)c(N)c1 (configuration not stated)	-8	2
CCOc1ccc(/C=C/[N+](=O)[O-])cc1	-1	19
COc1ccc(C=C2C(=O)NC(=S)NC2=O)cc1Br	64*	nt
CC(C)c1ccc(C=C2Oc3cc(OC(=O)N(C)C)ccc3C2=O)cc1	-5	20
CC12CCC(C(=O)Nc3ccc(Cl)cc3C(=O)c3ccccc3)(CC1=O)C2(C)C (configuration not stated)	-1	0
COc1ccc(CN2CCN(c3cccc(Cl)c3)CC2)cc1O	-5	12
Cc1ncc([N+](=O)[O-])n1CCOC(NC(=O)c1ccco1)C(Cl)(Cl)Cl (configuration not stated)	-3	0
O=C(Nc1ccc2c(c1)OCCO2)c1c(O)c2sccc2n(Cc2ccccc2)c1=O	-9	29
CC12CN3CC(C)(CN(C1)C3c1ccccn1)C2O (configuration not stated)	-15	100*
CN(Cc1ccccc1)C(=O)c1ccc(N2CC3CC(C2)c2cccc(=O)n2C3)c(N)c1 (configuration not stated)	-3	4
COc1cc(Br)cc(/C=C/[N+](=O)[O-])c1O	-1	72*
c1ccc2c(c1)CCc1c-2[nH]c2ccccc12	-5	63*
CN(C)c1ccc(CN2CCN(c3ccc(F)cc3)CC2)cc1	-4	38
COc1ccc2c(c1)C1(CCN(C(=O)NC3CCCC3)C1)C(=O)N2 (configuration not stated)	-2	-2
COc1ccc2c(c1)C1(CCN(C(=O)NCc3ccccc3)C1)C(=O)N2 (configuration not stated)	-2	-4
O=C(Nc1ccc(Cl)c(Cl)c1)N1CC2CC(C1)c1cccc(=O)n1C2 (configuration not stated)	-3	-5
CC1N=C(c2ccccc2)c2ccccc2N(Cc2ccccc2F)C1=O (configuration not stated)	-17	-4
COc1cc(CNCCc2c[nH]c3ccccc23)c([N+](=O)[O-])cc1OC	-1	14
O=C(O)c1cccc2c1NC(C(=O)O)C1CC(Sc3ccccc3[N+](=O)[O-])C(Cl)C21 (configuration not stated)	-5	77*
CCCn1cc(C(=O)NCc2ccc(N(C)C)cc2)c2cccnc21	-5	35
CC(C)c1ccc(OP(N)(=O)Oc2ccccc2F)cc1 (configuration not stated)	-6	-1
SMILES	Pf apPOL block	mHTT CaM bind
COc1ccc(-n2c(/C=C/c3cccnc3)nc3ccccc3c2=O)cc1Cl	-4	3
CC1N=C(c2ccccc2)c2ccccc2N(CC(=O)Nc2ccc(F)c(Cl)c2)C1=O (configuration not stated)	-19	66*
CCOc1cccc(CNC(=O)c2nc(C)n(C3CCN(C)CC3)c2C)c1	-1	13
Nc1ccc([N+](=O)[O-])c2nonc12	nt	53*
COc1ccc2c(c1)OC(=Cc1cccc(OC(=O)N(C)C)c1)C2=O	-7	-1
O=P(Nc1ccccc1I)(Oc1ccccc1)Oc1ccccc1	-2	-25
COc1cccc(C=C2Oc3cc(OC(=O)N(C)C)ccc3C2=O)c1	0	11
CC(=O)OC1C2C(OC(=O)Cc3ccccc3)C(C)CC2(OC(C)=O)C(=O)C(C)=CC2C(CCC13CO3)C2(C)C (configuration not stated)	1	nt
NCC#CCN1CCCCC1	-5	-1
Fc1nc(N2CCNCC2)c(F)c(Sc2ccc(Cl)cc2)c1F	nt	96*
O=[N+]([O-])c1ccc(N2CCCCC2)c2nonc12	-122	nt
Cc1ncc([N+](=O)[O-])n1CCOC(NC(=O)c1ccccc1)C(Cl)(Cl)Cl (configuration not stated)	-1	-2
O=C(O)C1Cc2cc(C(F)(F)F)ccc2N2CCCCC12 (configuration not stated)	3	50*
COc1ccc(N2CCN(Cc3ccc(Cl)c(Cl)c3)CC2)cc1	-5	65*
CN1CCCN(Cc2c[nH]c3ccccc23)CC1	-4	-4
Nc1cc2nc3ccccc3nc2cc1N	nt	19
Cc1cccc(CC(=O)N2CCCN(C3CCN(Cc4ccc(F)cc4)C3=O)CC2)c1 (configuration not stated)	1	86*
Ic1ccc2c(c1)C1C=CCC1C(c1cccnc1)N2 (configuration not stated)	-3	97*
CN1C2CCC1CC(N=Cc1ccccc1)C2 (configuration not stated)	-6	nt
Cc1ccc(CN2CCN(Cc3ccccc3)CC2)cc1	-11	1
CC1CN(c2ccc(C(F)(F)F)cc2[N+](=O)[O-])CC(C)N1 (configuration not stated)	2	-3
CN(C)C(CN)c1cn(C)c2ccccc12 (configuration not stated)	0	69*
C=C(C)CC1NC2CC(C)(C)C1c1ccccc12 (configuration not stated)	nt	-10
CN1CCc2[nH]c(=S)c(C#N)cc2C1	nt	23
COc1cccc(-n2c(/C=C/c3ccc(O)c(O)c3)nc3ccccc3c2=O)c1	-4	70*
SMILES	Pf apPOL block	mHTT CaM bind
CC(C)C/C(=N\O)c1cn(C)c2ccccc12	nt	i
CCC12CN3CC(CC)(CN(C1)C3c1ccccn1)C2O (configuration not stated)	-14	100*
O=C1C2CCCN2C(c2cccnc2)N1c1ccc(Cl)c(Cl)c1 (configuration not stated)	-2	21
S=C(S)N1CCCCC1	1	nt
O=C(NCCN1CCN(C(=O)Cc2ccc(F)cc2)CC1)c1ccsc1	-5	-4
COc1ccc(-n2cnc3cc(C(=O)N4CCC5(CC4)OCCO5)ccc32)cc1	-2	6
COc1ccc(N2CCN(Cc3ccc(Cl)cc3)CC2)cc1	-6	34
O=Cc1nc2ccccc2n1Cc1ccc(Cl)cc1Cl	-6	95*
O=Cc1nc2ccccc2n1Cc1ccccc1	-5	35
O=C(Cc1ccsc1)N1CCCN(C2CCN(Cc3ccc(F)cc3)C2=O)CC1 (configuration not stated)	1	39
Cc1ccc(C2CC(c3cccnc3)Nc3nnnn32)cc1 (configuration not stated)	0	-1
Nc1cc2nc3ccccc3nc2cc1O	0	100*
COc1ccc(Cl)cc1NC(=O)C1c2ccccc2C(=O)N2CCCCC12 (configuration not stated)	-5	2
N#Cc1cc2c(=O)n3ccccc3nc2n(CCN2CCOCC2)c1=N	-10	-3
C=CCOc1ccc(CC2C(=O)N(C)C(=O)N(C)C2=O)cc1	-5	100*
O=[N+]([O-])/C(C(Cl)=C(Cl)Cl)=C1/NCCN1Cc1cnc(Cl)s1	4	3
COc1ccc(NC(=O)c2nc(C)n(C3CCN(C)CC3)c2C)c(OC)c1	59*	21
CN(C)c1ccc(CN2CC=C(c3ccc(F)cc3)CC2)cc1	3	52*
CCOc1cc(CNCCc2ccc(Cl)cc2)ccc1OC	-10	-5
Cc1nn(-c2ccccc2)c([Se])c1C=NC1CCCCC1	-1	63*
CCN(CC)c1ccc(CC2C(=O)N(C)C(=O)N(C)C2=O)cc1	-1	57*
O=[N+]([O-])c1cc2c(cc1CNCCc1c[nH]c3ccccc13)OCO2	-2	68*
CN(C)c1ccc(CN2CCN(Cc3ccccc3)CC2)cc1	-3	3
O=C1c2ccccc2-c2c3c(cc4ccnc1c24)OCO3	77*	nt
